Measured values: PubChem BioAssay (NCI)
Compounds without any hit were thinned out: in the full panel of roughly 79,000, 15% have a hit. A number with no mark means an inactive call. No stated cut-off is given here; in the data, active means growth inhibition above about 70%; inactive means the rest.

Assay: NCI Yeast Anticancer Drug Screen. Data for the bub3 strain (AID 167)
Conditions: S. cerevisiae bub3 mutant strain, at 50.0 µM, active compounds read high
Procedure, shortened: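 Whole-cell yeast assay. The mutant strain was incubated with compounds, and growth inhibition was determined by comparison with vehicle-treated cells.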
Work on `S=C1SC(=Nc2ccccc2)C(=Nc2ccccc2)N1c1ccccc1` yielded a growth inhibition of -19.5%.
For `COc1ccc(NC(=O)C(=O)Cc2ccc([N+](=O)[O-])c([N+](=O)[O-])c2CC(=O)C(=O)Nc2ccc(OC)cc2OC)c(OC)c1`, the growth inhibition was 6.15%.
In the case of `CCO/C(Cc1ccc(Cl)cc1)=N/NC(N)=S`, the growth inhibition is reported as 21.2%.
With `O=c1[nH]c(-c2ccccc2)c(-c2ccccc2)nc1Cl` the growth inhibition was -19.1%.
`OC(c1ccccc1)(c1c2ccccc2cc2ccccc12)C1CCC1` (stereo not given) showed a growth inhibition of 13%.
Work on `CNCCC(=O)c1ccccc1` yielded a growth inhibition of -17.6%.
Work on `NC(=O)c1nnc2c(F)cccc2c1N` yielded a growth inhibition of -27.2%.
`CCc1nnc(N)o1` showed a growth inhibition of -13.7%.
With `CC(C)CNC(=O)Nc1ccccc1C(F)(F)F` the growth inhibition was 7.7%.
Work on `O=[N+]([O-])c1cccc(/C=N\O)c1` yielded a growth inhibition of -1.2%.
With `CCOC(=O)CNC(=O)C(Cc1cnc[nH]1)NC(=O)OCc1ccccc1` (stereo not given) the growth inhibition was -6.7%.
`Cc1cccnc1C` gave a growth inhibition of 14.4%.
Compound `CCOC(=O)C(Cc1ccc(OCc2ccccc2)c(OCc2ccccc2)c1)(NC=O)C(=O)OCC` has a growth inhibition of -9.9%.
In the case of `CC1(c2ccc(C(O)c3ccccc3)s2)OCCO1` (stereo not given), the growth inhibition is reported as 11.4%.
Compound `CCOC(=O)c1ccc(NC(=O)c2ccc(Cl)cc2Cl)cc1` has a growth inhibition of 36.6%.
`CCN(CC)CCC1CC/C(=C\c2ccc(OC)cc2)C1=O` (stereo not given) showed a growth inhibition of -2.45%.
Work on `O=C(N/N=C\c1cccnc1)Nc1ccc(N=Nc2ccccc2)cc1` yielded a growth inhibition of 11.9%.
For `CCCCCC(=O)Nc1cc(N)cc(C(=O)O)c1`, the growth inhibition was 0.1%.
Work on `COc1ccc(/C=C2\CCC(CCN(C)C)(C3=CCCC3)C2=O)cc1` (stereo not given) yielded a growth inhibition of -14.4%.
`COC(=O)c1cc(OC)c2cccnc2c1Nc1ccccc1` gave a growth inhibition of 11.1%.
`N#CCC(=O)N1CCCC1` showed a growth inhibition of -14.3%.
Work on `CC1(C2(C)Nc3ccccc3O2)Nc2ccccc2O1` (stereo not given) yielded a growth inhibition of 3.65%.
With `S=c1ncnc2cc3[nH][nH]cc3cc12` the growth inhibition was -7.95%.
For `CCOc1cc2c(cc1C(C)c1ccc(OCc3ccccc3)c(OC)c1)OCO2` (stereo not given), the growth inhibition was -2.05%.
Work on `CC1=C(C(=O)Nc2ccc([N+](=O)[O-])cc2)C(c2ccco2)C(C(=O)Nc2ccc([N+](=O)[O-])cc2)=C(C)N1` yielded a growth inhibition of 43.5%.
